{
  "source": "the supplement of paper PMC11383364",
  "data": [
    {"system": "SUM149", "assay": "percent difference in area under dose-response curve of relative cell number, RPMI vs HPLM; higher = drug relatively more effective in HPLM than RPMI (negative = less effective in HPLM)", "settings": "treatment time: 72 h; dose range: 10-point, 1 nM to 20 µM; media compared: RPMI vs HPLM", "description": "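SUM149 triple-negative breast cancer cells, 500 cells/well in 384-well plates, were grown in RPMI or human plasma-like medium (HPLM) with 5% dialyzed FBS. They were pin-transferred with an anticancer plus metabolic-inhibitor library in 10-point dose series (20 µM to 1 nM). After 72 h, cells were fixed, stained with bisbenzimide and counted by Acumen plate cytometry. The AUC of relative survival vs dose was computed per medium, and the percent difference in AUC between RPMI and HPLM is reported.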", "units": {"percent difference in area under dose-response curve": "%"}, "values": [
      {"smiles": "CS(=O)(=O)N1CCc2c(-c3cnc(N)nc3)nc(N3CCOCC3)nc21", "percent difference in area under dose-response curve": -3.59},
      {"smiles": "O=C(O)C(=O)O.[NH-][C@@H]1CCCC[C@H]1[NH-].[Pt+2]", "note": "[Oxaliplatin]", "percent difference in area under dose-response curve": -2.44},
      {"smiles": "O=C(/C=C/c1cccnc1)NCCCCC1CCN(C(=O)c2ccccc2)CC1", "percent difference in area under dose-response curve": -32.8},
      {"smiles": "CCC(C)SSc1ncc[nH]1", "note": "(stereo not given)", "percent difference in area under dose-response curve": 3.05},
      {"smiles": "C#Cc1cccc(Nc2ncnc3cc(OCCOC)c(OCCO)cc23)c1", "percent difference in area under dose-response curve": -0.553},
      {"smiles": "S=C(NCc1ccc2c(c1)OCO2)N1CCN(c2ncnc3c2oc2ccccc23)CC1", "note": "[Amuvatinib]", "percent difference in area under dose-response curve": 1.06},
      {"smiles": "CC(C)(C)C(=O)Nc1ccc2c(c1)C(=O)C(=O)c1ccccc1-2", "percent difference in area under dose-response curve": 2.11},
      {"smiles": "NC(=O)Nc1cc(-c2cccc(F)c2)sc1C(=O)N[C@H]1CCCNC1", "percent difference in area under dose-response curve": -2.68},
      {"smiles": "C[C@@H]1CN(CC(=O)Nc2ccc3c(c2)Cc2cccc(-c4cc(=O)cc(N5CCOCC5)o4)c2S3)C[C@H](C)O1", "percent difference in area under dose-response curve": -5.04},
      {"smiles": "COCC[n+]1c2c(n(Cc3cnccn3)c1C)C(=O)c1ccccc1C2=O", "percent difference in area under dose-response curve": 15.7},
      {"smiles": "C#Cc1cccc(Nc2ncnc3cc(OCCOC)c(OCCOC)cc23)c1", "note": "[Erlotinib_HCl]", "percent difference in area under dose-response curve": -0.149},
      {"smiles": "CC[C@]1(O)C[C@H]2CN(CCc3c([nH]c4ccccc34)[C@@](C(=O)OC)(c3cc4c(cc3OC)N(C=O)[C@H]3[C@@](O)(C(=O)OC)[C@H](OC(C)=O)[C@]5(CC)C=CCN6CC[C@]43[C@@H]65)C2)C1", "note": "[Vincristine]", "percent difference in area under dose-response curve": -16.7},
      {"smiles": "CC(=O)N1CCN(c2ccc(OCC3COC(Cn4ccnc4)(c4ccc(Cl)cc4Cl)O3)cc2)CC1", "note": "(stereo not given) [Ketoconazole]", "percent difference in area under dose-response curve": -8.22},
      {"smiles": "COc1ccc(-c2ccc3c(N4CCOCC4)nc(N4C[C@@H](C)O[C@@H](C)C4)nc3n2)cc1CO", "percent difference in area under dose-response curve": -2.21},
      {"smiles": "COC(=O)c1ccc2c(c1)NC(=O)/C2=C(\\Nc1ccc(N(C)C(=O)CN2CCN(C)CC2)cc1)c1ccccc1", "percent difference in area under dose-response curve": 3.26},
      {"smiles": "COc1c(C)cnc(Cn2cnc3c(Cl)nc(N)nc32)c1C", "percent difference in area under dose-response curve": -26.2},
      {"smiles": "CCC[C@H](NC(=O)/C(C#N)=C/c1cccc(Br)n1)c1ccccc1", "percent difference in area under dose-response curve": 5.71},
      {"smiles": "CC(=O)OC[C@H]1O[C@@H]([S-])[C@H](OC(C)=O)[C@@H](OC(C)=O)[C@@H]1OC(C)=O.CCP(CC)CC.[Au+]", "note": "[Auranofin]", "percent difference in area under dose-response curve": -10.3},
      {"smiles": "Nc1nc2c(c(=O)[nH]1)C[C@@H](CCc1ccc(C(=O)N[C@@H](CCC(=O)O)C(=O)O)cc1)CN2", "note": "[Lometrexol]", "percent difference in area under dose-response curve": -68},
      {"smiles": "CCC[C@H](Nc1nc(-c2ccc(NC(=O)NCC)c(OC)c2)ncc1C)c1cccnc1", "percent difference in area under dose-response curve": -15.1},
      {"smiles": "Nc1nc(Cl)nc2c1ncn2[C@@H]1O[C@H](CO)[C@@H](O)[C@@H]1F", "note": "[Clofarabine]", "percent difference in area under dose-response curve": -18.6},
      {"smiles": "O=c1[nH]c(=O)n(C2CCCO2)cc1F", "note": "(stereo not given) [Ftorafur]", "percent difference in area under dose-response curve": -2.37},
      {"smiles": "COc1cc2nccc(Oc3ccc(NC(=O)C4(C(=O)Nc5ccc(F)cc5)CC4)cc3)c2cc1OC", "note": "[Cabozantinib_malate]", "percent difference in area under dose-response curve": 13.2},
      {"smiles": "O=C(NCC1(c2nc(-c3ccccc3)cs2)CCOCC1)c1cccc(-c2noc(C(F)(F)F)n2)c1", "percent difference in area under dose-response curve": 0.481},
      {"smiles": "CNCCC(Oc1ccc(C(F)(F)F)cc1)c1ccccc1", "note": "(stereo not given) [Fluoxetine]", "percent difference in area under dose-response curve": 0.518},
      {"smiles": "C=CCN(C)CCCCCCOc1ccc(C(=O)c2ccc(Br)cc2)c(F)c1", "percent difference in area under dose-response curve": -0.097},
      {"smiles": "CC(C)n1c(/C=C/C(O)CC(O)CC(=O)O)c(-c2ccc(F)cc2)c2ccccc21", "note": "(stereo not given) [Fluvastatin_sodium]", "percent difference in area under dose-response curve": -8.4},
      {"smiles": "O=C1c2c(O)ccc(O)c2C(=O)c2c(NCCNCCO)ccc(NCCNCCO)c21", "note": "[Mitoxantrone_HCl]", "percent difference in area under dose-response curve": -32.7},
      {"smiles": "CCCCC[C@H](CC(=O)NO)C(=O)N[C@H](C(=O)N1CCC[C@H]1CO)C(C)C", "note": "[Actinonin]", "percent difference in area under dose-response curve": 1.68},
      {"smiles": "CN(C)CCOc1ccc(-c2nc(-c3ccncc3)c(-c3ccc4c(c3)CC/C4=N\\O)[nH]2)cc1", "percent difference in area under dose-response curve": -4.32},
      {"smiles": "CC(C)n1nc(-c2ccc3oc(N)nc3c2)c2c(N)ncnc21", "percent difference in area under dose-response curve": 0.531},
      {"smiles": "CN(c1ncccc1CNc1nc(Nc2ccc3c(c2)CC(=O)N3)ncc1C(F)(F)F)S(C)(=O)=O", "percent difference in area under dose-response curve": -16.2},
      {"smiles": "COc1c(C)c2c(c(O)c1C/C=C(\\C)CCC(=O)OCCN1CCOCC1)C(=O)OC2", "note": "[Mycophenolate_mofetil]", "percent difference in area under dose-response curve": -4.5},
      {"smiles": "Nc1ccccc1NC(=O)c1ccc(CNc2nccc(-c3cccnc3)n2)cc1", "note": "[Mocetinostat]", "percent difference in area under dose-response curve": 0.546},
      {"smiles": "CC1(C)CCC2=C(O1)c1ccccc1C(=O)C2=O", "note": "[beta_Lapachone]", "percent difference in area under dose-response curve": 0.097},
      {"smiles": "O=c1cnn([C@@H]2O[C@H](CO)[C@@H](O)[C@H]2O)c(=O)[nH]1", "note": "[6_Azauridine]", "percent difference in area under dose-response curve": 15.1},
      {"smiles": "COc1cc(O)c(CC=C(C)C)c(O)c1C(=O)/C=C/c1ccc(O)cc1", "note": "[Xanthohumol]", "percent difference in area under dose-response curve": -9.86},
      {"smiles": "C[C@H]1O[C@@H](O[C@H]2[C@@H](O)C[C@H](O[C@H]3[C@@H](O)C[C@H](O[C@H]4CC[C@@]5(C)[C@H](CC[C@@H]6[C@@H]5CC[C@]5(C)[C@@H](C7=CC(=O)OC7)CC[C@]65O)C4)O[C@@H]3C)O[C@@H]2C)C[C@H](O)[C@@H]1O", "note": "[Digitoxin]", "percent difference in area under dose-response curve": -8.01},
      {"smiles": "O=C(CCCCCCC(=O)Nc1ccc([C@H]2O[C@@H](CSc3nc(-c4ccccc4)c(-c4ccccc4)o3)C[C@@H](c3ccc(CO)cc3)O2)cc1)NO", "note": "[Tubacin]", "percent difference in area under dose-response curve": -4.43},
      {"smiles": "O=C(Nc1cccnc1)N1CCC(Cc2cccc(Oc3ccc(C(F)(F)F)cn3)c2)CC1", "percent difference in area under dose-response curve": -4.77}
    ]}
  ]
}
